PubChem BioAssay (NCI)
About 83,000 compounds went through this panel and 20% of them were active in at least one assay; those are over-represented in the sample as a whole.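 48-hour exposure, single concentration, 96-well plates; percent growth endpoint where 0 means no net growth. Active: below 10.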 Calls of active or inactive are those of the source.

How the values were obtained:
Assay in all cases: NCI-60 one-dose screen, 48 h (100 = growth as untreated, 0 = no growth, -100 = all killed)
Settings in all cases: 10 µM unless noted
HCT-15 colon = test system: HCT-15 colon
HT29 colon = test system: HT29 colon
SNB-75 CNS = test system: SNB-75 CNS
SNB-19 CNS = test system: SNB-19 CNS
U251 CNS = test system: U251 CNS
PC-3 prostate = test system: PC-3 prostate
SK-MEL-5 melanoma = test system: SK-MEL-5 melanoma
UACC-62 melanoma = test system: UACC-62 melanoma
LOX IMVI melanoma = test system: LOX IMVI melanoma
SK-MEL-28 melanoma = test system: SK-MEL-28 melanoma
SK-MEL-2 melanoma = test system: SK-MEL-2 melanoma
EKVX NSCLC = test system: EKVX NSCLC
SN12C renal = test system: SN12C renal
UO-31 renal = test system: UO-31 renal
TK-10 renal = test system: TK-10 renal
ACHN renal = test system: ACHN renal
CAKI-1 renal = test system: CAKI-1 renal
A498 renal = test system: A498 renal
CCRF-CEM leukemia = test system: CCRF-CEM leukemia
MOLT-4 leukemia = test system: MOLT-4 leukemia

Measured: growth

CCOC(=O)c1c[nH]c2cc(OCC3CC3)c(OCC3CC3)cc2c1=O
inactive: HCT-15 colon 104% | HT29 colon 111% | SNB-75 CNS 114% | SNB-19 CNS 117% | U251 CNS 119% | PC-3 prostate 95.1% | SK-MEL-5 melanoma 112% | UACC-62 melanoma 104% | LOX IMVI melanoma 113% | SK-MEL-28 melanoma 110% | SK-MEL-2 melanoma 119% | EKVX NSCLC 116% | SN12C renal 108% | UO-31 renal 86.5% | TK-10 renal 126% | ACHN renal 105% | CAKI-1 renal 104% | A498 renal 94.1% | CCRF-CEM leukemia 91.3% | MOLT-4 leukemia 109%

Cc1cc(C)c(O)c(CNCCCNCc2cc(C)cc(C)c2O)c1
inactive: HCT-15 colon 34.9% | HT29 colon 70.9% | SNB-75 CNS 59.6% | SNB-19 CNS 68.9% | U251 CNS 51.3% | PC-3 prostate 64.8% | SK-MEL-5 melanoma 61.9% | UACC-62 melanoma 12.6% | LOX IMVI melanoma 39.8% | SK-MEL-28 melanoma 62.4% | SK-MEL-2 melanoma 88.5% | EKVX NSCLC 75% | SN12C renal 73.4% | UO-31 renal 28.2% | TK-10 renal 77% | ACHN renal 73.6% | CAKI-1 renal 62.1% | A498 renal 47% | CCRF-CEM leukemia 68.4% | MOLT-4 leukemia 67.5%

c1ccc(-c2nc(N3CCCNCC3)c3nc(-c4ccccc4)oc3n2)cc1
active: HCT-15 colon -80.4% | HT29 colon -63.4% | U251 CNS -90.9% | PC-3 prostate -27.3% | UACC-62 melanoma -77.8% | LOX IMVI melanoma -95.7% | SN12C renal -22.5% | TK-10 renal -47.3% | MOLT-4 leukemia 0.525%
inactive: SNB-75 CNS 53.1% | SNB-19 CNS 70.4% | SK-MEL-5 melanoma 55.6% | SK-MEL-28 melanoma 83.7% | SK-MEL-2 melanoma 102% | EKVX NSCLC 62.8% | UO-31 renal 51.1% | CAKI-1 renal 40.1% | A498 renal 69.9% | CCRF-CEM leukemia 12.7%

COC(=O)[C@H](CC(C)C)NC(=O)NC(=O)NC(=O)CI
inactive: SNB-75 CNS 102% | SNB-19 CNS 92% | U251 CNS 90.6% | PC-3 prostate 78.3% | SK-MEL-5 melanoma 92.6% | UACC-62 melanoma 86.4% | SK-MEL-28 melanoma 89.6% | SK-MEL-2 melanoma 78.8% | EKVX NSCLC 94.8% | SN12C renal 76.5% | TK-10 renal 72.3% | A498 renal 82.8%
active: HCT-15 colon -36% | HT29 colon -43.2% | LOX IMVI melanoma -78.6% | UO-31 renal -76.3% | CAKI-1 renal -69.2% | CCRF-CEM leukemia -46.3% | MOLT-4 leukemia 4.18%

CC1(C)CC[C@]23CC[C@]4(C)[C@H](CC[C@@H]5[C@@]6(C)C/C(=C/c7cccnc7)C(=O)C(C)(C)[C@@H]6CC[C@]54C)[C@H]2[C@H]1OC3=O
inactive: HCT-15 colon 42.7% [100 µM] | HT29 colon 23.2% [100 µM] | SNB-75 CNS 19.8% [100 µM] | SNB-19 CNS 59.6% [100 µM] | U251 CNS 34% [100 µM] | PC-3 prostate 29.8% [100 µM] | UACC-62 melanoma 28.4% [100 µM] | LOX IMVI melanoma 29.2% [100 µM] | SK-MEL-28 melanoma 21.4% [100 µM] | SK-MEL-2 melanoma 27.6% [100 µM] | EKVX NSCLC 74.7% [100 µM] | SN12C renal 41.5% [100 µM] | UO-31 renal 34.8% [100 µM] | TK-10 renal 55% [100 µM] | ACHN renal 36.9% [100 µM] | CAKI-1 renal 40.6% [100 µM] | A498 renal 31.5% [100 µM] | CCRF-CEM leukemia 19.3% [100 µM] | MOLT-4 leukemia 19.4% [100 µM]
active: SK-MEL-5 melanoma -44.4% [100 µM]

CS(=O)(=O)c1cccnn1
inactive: HCT-15 colon 108% | HT29 colon 89.7% | SNB-75 CNS 48.9% | SNB-19 CNS 102% | U251 CNS 92.9% | PC-3 prostate 95.6% | SK-MEL-5 melanoma 92.9% | UACC-62 melanoma 90.7% | LOX IMVI melanoma 85.2% | SK-MEL-28 melanoma 117% | SK-MEL-2 melanoma 98.8% | EKVX NSCLC 76.9% | SN12C renal 89.1% | UO-31 renal 79.9% | TK-10 renal 109% | ACHN renal 97.7% | CAKI-1 renal 73.6% | A498 renal 66.7% | CCRF-CEM leukemia 84.9% | MOLT-4 leukemia 132%

CN(C)Cc1ccc[nH]1
inactive: HCT-15 colon 102% | HT29 colon 114% | SNB-75 CNS 92.5% | SNB-19 CNS 97.7% | U251 CNS 108% | PC-3 prostate 99.2% | SK-MEL-5 melanoma 102% | UACC-62 melanoma 91.6% | LOX IMVI melanoma 81.3% | SK-MEL-28 melanoma 107% | SK-MEL-2 melanoma 93.5% | EKVX NSCLC 90.4% | SN12C renal 70.4% | UO-31 renal 88.9% | TK-10 renal 131% | ACHN renal 101% | CAKI-1 renal 81.8% | A498 renal 76.8% | CCRF-CEM leukemia 118% | MOLT-4 leukemia 107%

ClC1=C(Cl)C(Cl)=C(Cl)C1=Cc1ccccc1
active: HCT-15 colon -55.1% | HT29 colon -30.1% | SNB-75 CNS -77% | SNB-19 CNS -16.8% | U251 CNS -50.3% | PC-3 prostate -10.3% | SK-MEL-5 melanoma -95.8% | UACC-62 melanoma -77% | LOX IMVI melanoma -91.5% | SK-MEL-28 melanoma -87.5% | SK-MEL-2 melanoma -28% | EKVX NSCLC -4.72% | SN12C renal -57% | UO-31 renal -87.1% | TK-10 renal -36.3% | CAKI-1 renal -37.9% | A498 renal -74.1% | CCRF-CEM leukemia 8.52% | MOLT-4 leukemia 2.93%

CCOC(=O)c1c[nH]n2c(=S)ncnc12
inactive: HCT-15 colon 102% | HT29 colon 100% | SNB-75 CNS 90.7% | SNB-19 CNS 96.1% | U251 CNS 102% | PC-3 prostate 117% | SK-MEL-5 melanoma 105% | UACC-62 melanoma 97.5% | LOX IMVI melanoma 96.4% | SK-MEL-28 melanoma 108% | SK-MEL-2 melanoma 94.8% | EKVX NSCLC 108% | SN12C renal 99.4% | UO-31 renal 84.8% | TK-10 renal 99.6% | ACHN renal 99.7% | CAKI-1 renal 102% | A498 renal 98.5% | CCRF-CEM leukemia 101% | MOLT-4 leukemia 90.7%

Nc1nnc(CSc2nnc3n(Cc4ccccc4)c(=O)c4c5c(sc4n23)CCCC5)s1
inactive: HCT-15 colon 90.4% | HT29 colon 102% | SNB-75 CNS 98.7% | SNB-19 CNS 100% | U251 CNS 93.2% | PC-3 prostate 90.6% | SK-MEL-5 melanoma 105% | UACC-62 melanoma 82.1% | LOX IMVI melanoma 86% | SK-MEL-28 melanoma 122% | SK-MEL-2 melanoma 109% | EKVX NSCLC 93.2% | SN12C renal 91.9% | UO-31 renal 84.6% | TK-10 renal 113% | CAKI-1 renal 10% | A498 renal 103% | CCRF-CEM leukemia 69.1%

C=CCc1nc2ccccc2s1
inactive: HCT-15 colon 94.3% | HT29 colon 89.9% | SNB-75 CNS 90.2% | SNB-19 CNS 110% | U251 CNS 100% | PC-3 prostate 88.1% | SK-MEL-5 melanoma 114% | UACC-62 melanoma 106% | LOX IMVI melanoma 99.3% | SK-MEL-28 melanoma 106% | SK-MEL-2 melanoma 107% | EKVX NSCLC 109% | SN12C renal 110% | UO-31 renal 63.6% | TK-10 renal 94.3% | CAKI-1 renal 98.3% | A498 renal 108% | CCRF-CEM leukemia 84.1% | MOLT-4 leukemia 89.1%

C=C(C)[C@@H]1CC[C@]2(C(N)=O)CC[C@]3(C)[C@H](CC[C@@H]4[C@@]5(C)C/C(=C/c6cccnc6)[C@H](O)C(C)(C)[C@@H]5CC[C@]43C)[C@@H]12
inactive: HCT-15 colon 18.7% [100 µM] | SNB-75 CNS 47.1% [100 µM] | SNB-19 CNS 39% [100 µM] | U251 CNS 24.6% [100 µM] | PC-3 prostate 21.1% [100 µM] | UACC-62 melanoma 24.8% [100 µM] | SK-MEL-28 melanoma 26.5% [100 µM] | EKVX NSCLC 33.8% [100 µM] | SN12C renal 20% [100 µM] | UO-31 renal 12.2% [100 µM] | TK-10 renal 32.5% [100 µM] | CAKI-1 renal 10.7% [100 µM] | A498 renal 61.9% [100 µM]
active: HT29 colon -20.5% [100 µM] | SK-MEL-5 melanoma -78.1% [100 µM] | LOX IMVI melanoma -35.9% [100 µM] | SK-MEL-2 melanoma -13.2% [100 µM] | ACHN renal 9.24% [100 µM] | CCRF-CEM leukemia 5.5% [100 µM] | MOLT-4 leukemia 1.99% [100 µM]

O=C1NC(=O)C(Cc2ccccc2)(Cc2ccccc2)N1
inactive: HCT-15 colon 102% | HT29 colon 94.1% | SNB-75 CNS 85.2% | SNB-19 CNS 95.2% | U251 CNS 101% | PC-3 prostate 83.2% | SK-MEL-5 melanoma 94.3% | LOX IMVI melanoma 89.4% | SK-MEL-28 melanoma 119% | SK-MEL-2 melanoma 102% | EKVX NSCLC 101% | SN12C renal 97.9% | UO-31 renal 93.6% | TK-10 renal 89.4% | ACHN renal 109% | CAKI-1 renal 92.1% | A498 renal 102% | CCRF-CEM leukemia 92.4% | MOLT-4 leukemia 90.5%

CC(C)CCSc1nc(N)nc2nc[nH]c12
inactive: HCT-15 colon 107% | HT29 colon 114% | SNB-75 CNS 101% | SNB-19 CNS 93.3% | U251 CNS 100% | PC-3 prostate 93.7% | SK-MEL-5 melanoma 93.2% | LOX IMVI melanoma 86.8% | SK-MEL-28 melanoma 121% | SK-MEL-2 melanoma 109% | EKVX NSCLC 109% | SN12C renal 92.8% | UO-31 renal 86.1% | TK-10 renal 154% | CAKI-1 renal 108% | A498 renal 116% | CCRF-CEM leukemia 102% | MOLT-4 leukemia 116%

CC1(C)OC2[C@@H](CNC(=O)NC(=O)NC(=O)CI)O[C@@H](n3cnc4c(NC(=O)Nc5ccccc5)ncnc43)[C@H]2O1 (some centres undefined)
inactive: HCT-15 colon 17.2% | SNB-75 CNS 80.5% | SNB-19 CNS 94.6% | U251 CNS 95.5% | PC-3 prostate 68.3% | SK-MEL-5 melanoma 103% | SK-MEL-28 melanoma 97.8% | SK-MEL-2 melanoma 95.4% | EKVX NSCLC 77.3% | SN12C renal 82.8% | TK-10 renal 102% | A498 renal 99.4%
active: HT29 colon 9.35% | LOX IMVI melanoma -79.4% | UO-31 renal -78.6% | CAKI-1 renal -69% | CCRF-CEM leukemia -44% | MOLT-4 leukemia -23.6%
